# Measurements published in publication PMC5540273 (PLoS ONE, 2017).
# Read-outs that look alike come from different tables or passages of the source.
# What was measured:
# [1] = tested on: CAMK4; settings: concentration: 1 μM, replicates: in singlicate; n = 1
# [2] = tested on: CAMKK1; settings: concentration: 1 μM, replicates: in singlicate; n = 1
# [3] = tested on: CAMKK2; settings: concentration: 1 μM, replicates: in singlicate; n = 1
# [4] = tested on: CASK; settings: concentration: 1 μM, replicates: in singlicate; n = 1
# [5] = tested on: T1, CDC2L1; settings: concentration: 1 μM, replicates: in singlicate; n = 1
# T1 construct: gene CDK11B
# [6] = tested on: CDC2L2; settings: concentration: 1 μM, replicates: in singlicate; n = 1
# [7] = tested on: T2, CDC2L5; settings: n = 1
# T2 construct: gene CDK13
# [8] = tested on: T3, CDK11; settings: concentration: 1 μM, replicates: in singlicate; n = 1
# T3 construct: gene CDK19
# [9] = tested on: CDK2; settings: concentration: 1 μM, replicates: in singlicate; n = 1
# [10] = tested on: CDK3; settings: concentration: 1 μM, replicates: in singlicate; n = 1
# [11] = tested on: CDK4-cyclinD1; settings: n = 1
# [12] = tested on: CDK4-cyclinD3; settings: n = 1
# [13] = tested on: CDK4; settings: n = 1
# [14] = tested on: CDK5; settings: concentration: 1 μM, replicates: in singlicate; n = 1
# [15] = tested on: CDK7; settings: concentration: 1 μM, replicates: in singlicate; n = 1
# [16] = tested on: CDK8; settings: concentration: 1 μM, replicates: in singlicate; n = 1
# [17] = tested on: CDK9; settings: concentration: 1 μM, replicates: in singlicate; n = 1
# [18] = tested on: CDKL1; settings: concentration: 1 μM, replicates: in singlicate; n = 1
# [19] = tested on: CDKL2; settings: concentration: 1 μM, replicates: in singlicate; n = 1
# [20] = tested on: CDKL3; settings: concentration: 1 μM, replicates: in singlicate; n = 1
# [21] = concentration: 1 μM, replicates: in singlicate
# 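Also: KINOMEscan kinase panel screen.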
compound,measurement,setting,value
Cc1ccc(-c2nc(Nc3ccncc3)c3ccccc3n2)s1 [GSK189015],%Inh,[1],26%
same,%Inh,[2],0%
same,%Inh,[3],7%
same,%Inh,[4],0%
same,%Inh,[5],0%
same,%Inh,[6],17%
same,%Inh,[7]; [21],0%
same,%Inh,[8],9%
same,%Inh,[9],24%
same,%Inh,[10],0%
same,%Inh,[11]; [21],0%
same,%Inh,[12]; [21],0%
same,%Inh,[13]; [21],0%
same,%Inh,[14],100%
same,%Inh,[15],0%
same,%Inh,[16],3%
same,%Inh,[17],5%
same,%Inh,[18],0%
same,%Inh,[19],0%
same,%Inh,[20],0%
CN1c2ccc(-c3ccc(C(N)=O)cc3)cc2-c2[nH]ncc2S1(=O)=O,%Inh,[1],16%
same,%Inh,[2],100%
same,%Inh,[3],21%
same,%Inh,[4],1%
same,%Inh,[5],0%
same,%Inh,[6],0%
same,%Inh,[7]; [21],2%
same,%Inh,[8],0%
same,%Inh,[9],0%
same,%Inh,[10],0%
same,%Inh,[11]; [21],27%
same,%Inh,[12]; [21],0%
same,%Inh,[13]; [21],0%
same,%Inh,[14],0%
same,%Inh,[15],0%
same,%Inh,[16],28%
same,%Inh,[17],0%
same,%Inh,[18],22%
same,%Inh,[19],31%
same,%Inh,[20],0%
COc1nccc(-c2c(-c3ccc(F)cc3)ncn2CCCN2CCOCC2)n1 [SB-282852],%Inh,[1],17%
same,%Inh,[2],10%
same,%Inh,[3],3%
same,%Inh,[4],8%
same,%Inh,[5],0%
same,%Inh,[6],0%
same,%Inh,[7]; [21],28%
same,%Inh,[8],3%
same,%Inh,[9],0%
same,%Inh,[10],6%
same,%Inh,[11]; [21],44%
same,%Inh,[12]; [21],15%
same,%Inh,[13]; [21],100%
same,%Inh,[14],0%
same,%Inh,[15],27%
same,%Inh,[16],55%
same,%Inh,[17],0%
same,%Inh,[18],31%
same,%Inh,[19],36%
same,%Inh,[20],0%
CS(=O)(=O)Cc1ccc(Nc2nccc(-c3c(-c4cccc(NC(=O)C5CCCCC5)c4)nn4ncccc34)n2)cc1 [GSK350559],%Inh,[1],0%
same,%Inh,[2],0%
same,%Inh,[3],0%
same,%Inh,[4],34%
same,%Inh,[5],0%
same,%Inh,[6],27%
same,%Inh,[7]; 1 µM,30%
same,%Inh,[8],0%
same,%Inh,[9],0%
same,%Inh,[10],0%
same,%Inh,[11]; 1 µM,15%
same,%Inh,[12]; 1 µM,18%
same,%Inh,[13]; 1 µM,18%
same,%Inh,[14],4%
same,%Inh,[15],6%
same,%Inh,[16],0%
same,%Inh,[17],0%
same,%Inh,[18],0%
same,%Inh,[19],5%
same,%Inh,[20],0%
COC(=O)C(Cc1ccccc1)NC(=O)NC1CCN(c2ccnc(Nc3ccc(F)cc3)n2)C1 (stereo not shown) [GSK1379714],%Inh,[1],9%
same,%Inh,[2],19%
same,%Inh,[3],9%
same,%Inh,[4],4%
same,%Inh,[5],0%
same,%Inh,[6],18%
same,%Inh,[7]; [21],0%
same,%Inh,[8],48%
same,%Inh,[9],0%
same,%Inh,[10],6%
same,%Inh,[11]; [21],29%
same,%Inh,[12]; [21],0%
same,%Inh,[13]; [21],5%
same,%Inh,[14],0%
same,%Inh,[15],0%
same,%Inh,[16],48%
same,%Inh,[17],0%
same,%Inh,[18],8%
same,%Inh,[19],9%
same,%Inh,[20],0%
